Assay outcomes as filed in PubChem.
SMN2 splice enh – qHTS Assay for Enhancers of SMN2 Splice Variant Expression | HEK293 SMN2-luciferase splicing reporter, luminescence, 30-36 h | Potency, µM (top dose mostly 46.1 µM), for the others: at the top dose activity change, positive = activation, most hits filed as activators | actives 2.8% (n = 210,000) | AID 1458, 2008; further: % of control where 0% means no effect; nearly all actives have a fitted effect of over 55% in size
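HEK293 cells carry an SMN2 minigene-luciferase reporter in which exon 7 inclusion puts luciferase in frame. Cells were seeded at 2000 cells/well, attached for 10-12 hours, then exposed to compounds for 30-36 hours at 37C before ONE-Glo luminescence.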
Rab9 promoter act – qHTS Assay for Rab9 Promoter Activators | Huh7 Rab9 promoter-luciferase reporter, luminescence, 24 h | Potency, µM (highest dose often 9.22 µM), inactives show at the highest dose activation, negative = inhibition, hits mostly activators | actives 2.8% (n = 320,000); further: % of control where 0% means no effect; nearly all actives have a fitted effect of over 60% in size
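Measured in stably transfected Huh7 cells bearing a Rab9 promoter–luciferase construct: 24 h compound treatment at 37 °C, followed by luminescence detection.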
ELG1 genotoxic – qHTS screen for small molecules that induce genotoxicity in human embryonic kidney (HEK293T) cells expressing luciferase-tagged ELG1; HEK293T ELG1-luciferase reporter, luminescence, 16 h; Potency, µM (top dose mostly 46 µM), without a hit: top-dose activity change, positive = activation, most hits filed as activators; actives 1.3% (n = 330,000); AID 504466, 2011; further: % of control where 0% means no effect; nearly all actives have a fitted effect of over 60% in size
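16 hr compound incubation (37 °C, 5% CO2) of HEK293T cells carrying luciferase-tagged ELG1; luciferase then measured by ONE-Glo luminescence after 30 min at RT.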
NPC1 promoter act – qHTS Assay for NPC1 Promoter Activators; Huh7 NPC1 promoter luciferase reporter, 24 h; Potency, µM (doses to about 9.22 µM), for inactives: at the top dose activation, actives largely listed as activators; actives 2.4% (n = 320,000); AID 485313, 2010; further: % of control where 0% means no effect; nearly all actives have a fitted effect of over 60% in size
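Stably transfected Huh7 (NPC1 promoter→luciferase), 1500 cells/well in Opti-MEM + 10% FBS, 2 h settle, then compound 24 h at 37 °C. Luminescence after 10 min with Amplite reagent.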
FLuc modulator – qHTS profiling assay for firefly luciferase inhibitor/activator using purifed enzyme and Km concentrations of substrates (counterscreen for miR-21 project); AID 588342, 2011; purified FLuc, Km substrates, luminescence inhibition; Potency, µM (series often up to 57.5 µM), without a hit: at the highest dose activity change, negative = inhibition, actives largely listed as inhibitors; actives 6.9% (n = 360,000); Luciferin 4-monooxygenase (Photinus pyralis), P08659;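 further: plate controls were vehicle for no effect and reference inhibitor for full effect; nearly all actives have a fitted effect of over 55% in size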
Target sequence (P08659 whole entry, looked up): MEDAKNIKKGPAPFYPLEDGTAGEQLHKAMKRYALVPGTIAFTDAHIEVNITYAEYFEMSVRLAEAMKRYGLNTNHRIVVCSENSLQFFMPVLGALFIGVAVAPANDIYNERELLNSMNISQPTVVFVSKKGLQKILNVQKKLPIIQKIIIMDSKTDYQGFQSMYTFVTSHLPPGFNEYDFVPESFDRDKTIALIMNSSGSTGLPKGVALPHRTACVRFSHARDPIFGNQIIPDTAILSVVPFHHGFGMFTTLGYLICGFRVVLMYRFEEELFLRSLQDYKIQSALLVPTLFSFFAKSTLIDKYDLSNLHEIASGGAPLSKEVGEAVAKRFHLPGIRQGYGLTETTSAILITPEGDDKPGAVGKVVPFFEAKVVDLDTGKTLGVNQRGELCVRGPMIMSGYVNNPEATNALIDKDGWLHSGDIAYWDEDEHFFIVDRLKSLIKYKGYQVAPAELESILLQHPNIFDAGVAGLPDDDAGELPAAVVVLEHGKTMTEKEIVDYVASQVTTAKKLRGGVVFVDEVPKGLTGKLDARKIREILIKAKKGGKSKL
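Purified P. pyralis luciferase (10nM final) with 10uM D-luciferin and 10uM ATP (Km levels) in 50mM Tris acetate pH 7.5, 10mM Mg acetate, 0.01% Tween-20, 0.05% BSA; qHTS 6-point titration, ~60 µM downward; luminescence read.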
Active calls of the source: *; ? = inconclusive; · = not tested or not shown; [ ] = dose if it differs, or a comment. Only some compounds are listed: those with a hit (about 7.5% of all), similar ones and a draw of the others. The call rests on the fitted dose curve; in most records, active means well fitted curve in the direction sought with a large enough effect; inconclusive means small, poorly fitted or top-dose-only effect, or another doubt; inactive means no such curve, though single readings can be large; an effect the other way counts as inactive or inconclusive. Potency means the concentration at half of the fitted maximal effect.

SMILES	SMN2 splice enh	Rab9 promoter act	ELG1 genotoxic	NPC1 promoter act	FLuc modulator
COc1cccc(NC(=O)Cn2c(=O)ccc3cc(S(=O)(=O)N4CCC(C)CC4)ccc32)c1	·	·	·	·	1%
COc1ccccc1C(=O)OCc1ccc2sc(C)nc2c1	3%	20%	1%	-1%	17µM*
CCC(C)C(NC(=O)c1ccc(Cl)cc1Cl)C(=O)O (configuration not stated)	15%	-6%	0%	1%	19µM*
C[C@H]1CC[C@@H]2N(C1)C[C@H]1[C@@H]3C[C@H]4[C@@H](C/C(=N\O)[C@H]5C[C@@H](O)CC[C@@]54C)[C@@H]3CC[C@H]1[C@]2(C)O	6%	·	·	·	·
O=C(Nc1ccc(C(=O)N2CCN(c3ccccc3)CC2)cc1)c1nsc2ccccc12	·	·	·	·	5.4µM*
COc1cccc(C=Nc2ccccc2C#N)c1O	?	-2%	0%	-2%	2.7µM*
COc1ccc(C2C(C(=O)NCC3CCCO3)c3cc(OC)c(OC)cc3C(=O)N2C)cc1OC (configuration not stated)	6%	-1%	-3%	-2%	2%
Cc1ccc2cc(C3CC(c4ccco4)=NN3S(=O)(=O)c3ccccc3)c(Cl)nc2c1 (configuration not stated)	32µM*	-4%	-2%	-3%	3%
COc1cc(NC(=O)O[C@@H]2C(=O)c3cc(Br)ccc3O[C@H]2c2ccc3c(c2)OCO3)cc(OC)c1OC	1%	·	·	·	·
COc1cc(CNC(=O)c2cccc(COc3ccc(Cl)cc3)c2)cc(OC)c1	2.5µM*	0.22µM*	?	0.71µM*	11µM*
COc1ccc(N=c2oc3ccccc3cc2C(=O)Nc2ccccn2)cc1OC	10%	?	?	?	24µM*
Cc1ccc(-c2nc(C)c(CCNS(=O)(=O)c3ccccc3F)s2)cc1	·	·	·	·	-18%
Cc1nc2oc(C(=O)c3ccc(Br)cc3)c(N)c2c2c1COC(C)(C)C2	·	6%	1%	0%	-4%
CC1CCN(c2ccc(-c3cccs3)nn2)CC1	·	1.4µM*	0.23µM*	?	0.076µM*
CCc1c(C)nc2cc(-c3cccc(Br)c3)[nH]n2c1=O	·	?	11%	?	12µM*
O=C(Nc1ccncc1)c1ccccc1F	-9%	-1%	-11%	-3%	-2%
Cc1ccc(S(=O)(=O)N/N=C/c2cc([N+](=O)[O-])ccc2O)cc1[N+](=O)[O-]	-20%	2%	10%	-3%	13µM*
COc1ccc(C(=O)Nc2nnc(S(=O)(=O)N3CCCCCC3)s2)cc1OC	·	-8%	4%	0%	?
C=CCN1C(=O)/C(=C2\SC(N3CCOCC3)=NC2=O)c2cc(Br)ccc21	11%	-3%	-6%	-1%	-14%
O=C(Nc1nc2ccccc2s1)Nc1ccc(F)cc1F	·	1.3µM*	4.1µM*	1µM*	0.85µM*
O=C(COc1ccccc1)NCC(c1ccco1)N1CCCCC1 (configuration not stated)	·	0%	-5%	1%	1%
CCN(CC)c1ccc(/C=N/N2CCOCC2)c(O)c1	8.9µM*	3.5µM*	?	?	13µM*
CC(=O)c1sc(-c2ccccc2)nc1C	-2%	5%	12%	1%	-19%
CCn1c(=O)c(=O)[nH]c2cc(C(=O)NC(C)c3ccc(S(N)(=O)=O)cc3)ccc21 (configuration not stated)	·	-4%	0%	0%	-2%
COc1ccc(NC(=O)CCNS(=O)(=O)c2cccc3nonc23)cc1	7%	-1%	-1%	-1%	-1%
SMILES	SMN2 splice enh	Rab9 promoter act	ELG1 genotoxic	NPC1 promoter act	FLuc modulator
COc1ccc(NCC(=O)N/N=C/C=C\c2ccccc2)cc1	38%	2%	-2%	-4%	?
Cc1cc(C)cc(NC(=O)C2CCN(S(=O)(=O)c3cn(C)cn3)CC2)c1	·	·	·	·	4%
CC(C)NC(=O)CN1CCN(C(=O)c2ccc3oc(CCCc4ccccc4)nc3c2)CC1	·	12%	-6%	0%	-5%
O=C(N/N=C/C(Br)=C/c1ccccc1)c1ccccc1[N+](=O)[O-]	·	0%	3%	-3%	?
CC(=O)NCCNC(=O)c1ccc(CSc2ccc(Cl)cc2)cc1	13µM*	2.8µM*	?	2.8µM*	?
CCC1CCCCN1S(=O)(=O)c1ccc(NC(=O)c2nc(SC)ncc2Cl)cc1 (configuration not stated)	-9%	·	·	·	-3%
O=C(Nc1ccc2c(c1)OCO2)c1cc(-c2ccc(Cl)cc2)on1	9%	·	·	·	-1%
Cn1cccc1-c1nc2ccccc2[nH]1	·	30%	?	?	17µM*
CNC(=S)c1cc(C(C)(C)C)c(O)c(C(C)(C)C)c1	·	-4%	1%	-2%	0%
COc1ccc(C(=O)COC(=O)c2cccnc2Cl)c(OC)c1	-1%	2.2µM*	21µM*	21%	11µM*
C=CCn1c(O)c(N=NC(=O)c2ccc3c(c2)OCO3)c2ccccc21	-8%	?	5%	?	3µM*
COc1cccc(C2=CC(c3ccccc3F)n3ncc(C(=O)Nc4ccc(C)cc4)c3N2)c1 (configuration not stated)	·	·	·	·	-1%
CCSc1ncc(Cl)c(C(=O)Nc2nc3ccc(OC)cc3s2)n1	-4%	·	·	·	-7%
COc1ccc2cc(C(=O)NCc3ccco3)c(=O)oc2c1	27%	?	5.8µM*	?	6µM*
CC(=O)CSc1nc2cc3c(cc2cc1C#N)OCCO3	·	?	?	3.2µM*	0.67µM*
CSc1ccc(NC(=O)NCc2ccccc2)cc1	·	4.5µM*	?	4.5µM*	?
Cc1cc(C(=O)OC(C)C(=O)Nc2nc(-c3ccccc3)cs2)c(C)o1 (configuration not stated)	29%	-3%	2%	-2%	3%
Cc1c(NS(C)(=O)=O)cccc1-c1nc2cccnc2s1	·	?	-7%	?	17µM*
COc1ccccc1OCC(=O)Nc1nc2c(s1)CCCC2	·	22%	0%	21%	-15%
N#Cc1ccc(/C=C(\C(=O)C(=O)O)c2ccc3ccccc3n2)cc1	·	?	?	1%	?
COCCn1c(C)cc(C(=O)COC(=O)c2ccc(Cl)c(S(N)(=O)=O)c2)c1C	·	0.5µM*	0.58µM*	0.5µM*	0.76µM*
O=C(CNC(=O)c1ccc(Cl)cc1)NCCCn1ccnc1	-21%	12%	-4%	6%	-2%
C=C(C)C(=O)N1CC2(CC(c3cccc(NC(=O)/C=C\C=C/C)c3)=NO2)C[C@H]1C(N)=O (some centres not stated)	·	14%	1%	12%	17µM*
Cc1cccc(Nc2nc(-c3ccccn3)cs2)n1	3.2µM*	0.63µM*	0.82µM*	1.3µM*	1.7µM*
O=c1[nH]c(N/N=C/c2ccc(O)cc2)nc2ccccc12	22µM*	2.2µM*	21µM*	?	11µM*
Fc1cc(F)c2nc(Nc3nc4cc5c(cc4s3)OCO5)sc2c1	18µM*	?	?	?	?
COc1cc(OC)c(N(C)C(=O)c2sc3nc4n(c(=O)c3c2C)CCCCC4)cc1Cl	·	·	·	·	-7%
